A549 tox – kills or reduces viability of A549 cells in Nrf2 counter-screen. A549 ARE-Fluc cells, CellTiter-Fluor viability, 18-24 h. Potency, µM (doses to about 46 µM), without a hit: top-dose activity change, negative = cytotoxicity, usual class: inhibitors. 0.16% of 390,000 active. AID 504648; note: % is set by controls: 0 for no effect and ±100 for the full control effect
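Cytotoxicity counterscreen: CellTiter-Fluor fluorescence was measured in A549 ARE_Fluc cells after 18-24 h of compound exposure in a concentration series. The subsequent BugLite luminescent read reports ARE-luciferase activity.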
Nrf2 inh – inhibitors of Nrf2 signaling | 2.1% of 360,000 active | A549 ARE-Fluc reporter, luciferase luminescence, 18-24 h | Potency, µM (titrated, usually from 46 µM), for inactives: at the highest dose activity change, negative = inhibition, most hits filed as inhibitors; note: % is set by controls: 0 for no effect and ±100 for the full control effect; nearly all actives have a fitted effect of over 60% in size
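Concentration-response testing used A549 ARE_Fluc cells at 5000 cells/well. Following an 18-24 h compound incubation, viability was read by fluorescence (Ex 405/Em 525) and luciferase output by luminescence.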
Rango-impB inh – Rango-importin beta binding inhibition; Q14974; Rango CFP/YFP FRET sensor + importin beta, 45 min; Potency, µM (top dose mostly 92.2 µM), for the others: at the highest dose inhibition of complex formation; 0.031% of 340,000 active; AID 540263; calls by dose curve;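 note: 0% = DMSO wells and 100% = buffer wells lacking importin beta; nearly all actives have a fitted effect of over 15% in size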
Target sequence (Q14974 whole entry, looked up): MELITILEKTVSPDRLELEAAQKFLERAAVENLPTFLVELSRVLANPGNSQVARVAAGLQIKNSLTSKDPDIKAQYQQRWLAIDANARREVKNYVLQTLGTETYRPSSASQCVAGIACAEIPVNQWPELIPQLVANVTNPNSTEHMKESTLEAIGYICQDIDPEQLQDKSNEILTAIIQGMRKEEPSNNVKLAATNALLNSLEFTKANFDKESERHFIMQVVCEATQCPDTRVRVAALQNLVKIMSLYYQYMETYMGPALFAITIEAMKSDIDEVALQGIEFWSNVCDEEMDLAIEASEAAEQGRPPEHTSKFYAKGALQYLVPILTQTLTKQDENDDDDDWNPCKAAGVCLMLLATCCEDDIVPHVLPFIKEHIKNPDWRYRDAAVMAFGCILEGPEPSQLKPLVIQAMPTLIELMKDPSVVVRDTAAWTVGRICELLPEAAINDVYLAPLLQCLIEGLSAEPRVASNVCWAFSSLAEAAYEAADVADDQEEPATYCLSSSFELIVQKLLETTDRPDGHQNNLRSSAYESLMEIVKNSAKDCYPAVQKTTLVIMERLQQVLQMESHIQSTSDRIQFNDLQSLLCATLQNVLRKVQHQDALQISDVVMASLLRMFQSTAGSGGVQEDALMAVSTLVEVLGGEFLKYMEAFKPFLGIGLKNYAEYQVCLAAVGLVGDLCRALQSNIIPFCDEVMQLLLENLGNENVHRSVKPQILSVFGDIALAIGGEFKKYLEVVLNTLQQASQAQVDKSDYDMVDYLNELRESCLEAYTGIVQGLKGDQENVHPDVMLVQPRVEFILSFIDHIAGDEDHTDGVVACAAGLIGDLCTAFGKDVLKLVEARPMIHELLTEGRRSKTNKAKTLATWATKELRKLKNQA
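FRET biosensor Rango (snurportin 1 IBB between N-terminal EYFP and C-terminal Cerulean), 50 nM in PBS/1 mM DTT/0.02% Tween-20/0.1% BSA, preincubated 5 min RT with compound; 0.125 microM importin beta added, 45 min RT, CFP/YFP FRET ratio read.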
Nrf2 ARE act – activators of Nrf2 (ARE) signaling; AREc32 ARE-luciferase reporter (MCF7-derived line), luminescence, 24 h; 0.31% of 410,000 active; Potency, µM (highest dose often 46.1 µM), without a hit: top-dose activation, actives largely listed as activators; note: % of control where 0% means no effect; nearly all actives have a fitted effect of over 65% in size
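AREc32 cells carrying an ARE-driven firefly luciferase reporter were seeded at 1000 cells/well in OPTI-MEM with 5% FBS, then exposed to compound for 24 hr at 37 deg C. Luminescence was read with Steady-Glo after 30 min at RT.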
Rango release inh – inhibitors of RanGTP-induced Rango-importin beta complex dissociation; Biochemical FRET Rango-importin beta, RanGTP-induced dissociation; Potency, µM (highest dose often 46.1 µM), without a hit: top-dose activity change, negative = inhibition; O95149+P62826; 0.071% of 340,000 active; calls by dose curve; note: % of control where 0% means no effect; nearly all actives have a fitted effect of over 45% in size
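Quantitative HTS using a FRET biosensor: 0.1 uM Rango, 0.25 uM importin beta, 0.6 uM Ran, 2 mM GTP, 0.2 uM RCC1 final, PBS with DTT, Tween-20 and BSA. Post-read taken 45 min after Ran addition.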
* = called active by the depositor; ? = inconclusive; · = no result given; [ ] = dose if it differs, or a comment. A selection: hits, their analogues and other compounds. The true share with any hit is near 2.3%. Unless noted, calls come from the whole dose curve; as a rule, active = well fitted curve in the direction sought with a large enough effect; inconclusive = small, poorly fitted or top-dose-only effect, or another doubt; inactive = no such curve, though single readings can be large; an effect the other way counts as inactive or inconclusive. Potency is the fitted concentration of half-maximal effect.

SMILES | A549 tox | Nrf2 inh | Rango-impB inh | Nrf2 ARE act | Rango release inh
CC(C)Cc1nc(N2CCN(C(=O)c3ccccc3)CC2)c(C#N)c2c1CCC2 | · | 23µM* | 2% | 2% | 5%
COc1ccc(-c2noc(CCCC(=O)O)n2)cc1 | -2% | 1.8µM* | -1% | -2% | 3%
CC[C@@H](C(=O)[C@@H](C)[C@@H](O)[C@H](C)CCc1ccc(C)c(O)c1C(=O)O)[C@H]1O[C@](CC)([C@H]2CC[C@](O)(CC)[C@H](C)O2)C[C@@H]1C | 6.5µM* | 5.2µM* | 2% | -3% | 1%
CN(c1ccccc1)S(=O)(=O)c1ccc(C(=O)Nc2nnc(-c3ccc(F)cc3)o2)cc1 | -15% | 23µM* | 1% | 0% | ?
COc1cc(C(O)P(=O)(OC2CCCCC2)c2ccc(N(C)C)cc2)cc(OC)c1OC (centres undefined) | 1% | 0% | 3% | -1% | -4%
OCCN1CCN(c2nc(NCc3ccco3)c3ccccc3n2)CC1 | -5% | -4% | 1% | 0% | 1%
COCCC1CCCCN1C(=O)c1cccc(OC2CCN(S(C)(=O)=O)CC2)c1 (centres undefined) | 2% | -26% | -2% | -1% | 9%
CC(=NNC(=S)N1CCN(c2ccccn2)CC1)c1nccs1 | -27% | 13µM* | 1% | 6% | 0%
Cc1cc(C)c2c(CN(C)Cc3ccccc3)cc(=O)oc2c1 | · | · | · | 0% | ·
Cc1cc(O)c(NC(=O)c2ccco2)cc1C | 4% | ? | 0% | 13µM* | 13%
CCN1CCN(c2nc(-c3ccccn3)nc3ccccc23)CC1 | -4% | 13% | 1% | -1% | -6%
COc1ccc(NCC(=O)NN=C2CCS(=O)(=O)c3ccc(F)cc32)cc1 | 5% | 21% | 8% | 0% | 1%
Cc1cccc(N2CCN(S(=O)(=O)c3ccc4[nH]c(=O)ccc4c3)CC2)c1C | -25% | 18µM* | -5% | 1% | 1%
Cc1oc2c(c1C(=O)Nc1ccc(Cl)cc1F)C1=NCCN1C=N2 | 8% | ? | · | 5% | ·
O=C(NCc1cccnc1)NC(=O)c1ccc(Cl)cc1 | -4% | -14% | 2% | 1% | 4%
Cc1ccc2nc(/N=C(\N)NC(=O)NC3CCCCC3)nc(C)c2c1 | 23µM* | 8.2µM* | 3% | 5% | 12%
Oc1ccccc1CNc1cnc2ccccc2c1 | -13% | ? | -3% | ? | 1%
Oc1cccc(Nc2c3ccccc3nc3ccccc23)c1 | ? | 23µM* | ? | 9% | ?
Cc1ccc(C)c(NC(=O)CN(C)C(=O)c2ccc3[nH]c4c(c3c2)CC(C)CC4)c1 (centres undefined) | ? | 18µM* | 2% | 3% | 5%
O=C(NCc1ccccc1)c1nc(S(=O)(=O)Cc2ccc(F)cc2)ncc1Cl | ? | 26µM* | · | -6% | ·
Cc1cc(NC(=O)c2ccc(Cl)c(S(=O)(=O)N3CCCCC3)c2)no1 | -16% | 23µM* | 0% | 0% | -2%
Cc1ccc2c(=O)c(C(=O)c3ccc(Cl)cc3)cn(CC(=O)Nc3ccc4c(c3)OCCO4)c2n1 | 3% | -9% | · | 0% | ·
Cn1c(NCc2ccccc2)nc2c1c(=O)n(Cc1ccc(Br)cc1)c(=O)n2C | -12% | 15µM* | -1% | 3% | 0%
Cc1ccc(S(=O)(=O)NC(Cc2ccccc2)C(=O)NN)cc1 (centres undefined) | 2% | -2% | -3% | 0% | 1%
O=c1oc2ccc(Br)cc2cc1-c1nc2c(s1)CCc1ccccc1-2 | 0% | 8% | · | · | ·
SMILES | A549 tox | Nrf2 inh | Rango-impB inh | Nrf2 ARE act | Rango release inh
Cc1cc(C)cc(N(C)S(=O)(=O)c2nnc(NC(=O)COc3ccc(Cl)cc3)s2)c1 | -19% | ? | · | -1% | ·
CCC1CN(C(=O)Nc2cccc3c2CCCC3)c2cc(C)ccc2O1 (centres undefined) | 1% | ? | · | 6% | ·
Cc1nc(N2CCCCCC2)c2ccccc2n1 | -10% | 18µM* | ? | 1% | -12%
CC(C)c1cnc2c(c1SCC(=O)N1CCCCC1)c(=O)n(C)c(=O)n2C | 1% | · | · | 10% | ·
CCCCCc1ccc(OCCCC[n+]2ccc(C)cc2)c(CCCCC)c1 | -19% | 10µM* | 6% | -2% | -1%
CCC(C)C(=O)Nc1nc(C)c(-c2csc(Nc3ccc(Cl)cc3)n2)s1 (centres undefined) | ? | 16µM* | ? | 4% | -14%
C=CCC[C@H](Cc1ccc(F)cc1)C(=O)OC[C@@H](Cc1c[nH]c2ccccc12)NC(=O)[C@@H](CC=C)CC(=O)N(CCO)Cc1ccccc1 | 12µM* | 9.2µM* | 2% | -4% | -20%
CN1CC(c2ccccn2)C2(SC(=S)N(Cc3ccccc3)C2=O)C12C(=O)Nc1ccccc12 (centres undefined) | 0% | 23µM* | -4% | 2% | -2%
Cc1ccc(S(=O)(=O)CCC(=O)Nc2sccc2C(N)=O)cc1 | -8% | -6% | ? | 8% | -21%
O=C(Nc1cc(Cl)ccc1Cl)c1ccco1 | 7% | 3% | -2% | 13µM* | -9%
O=C(Nc1ccc(Cc2ccncc2)cc1)c1ccc(S(=O)(=O)N2CCOCC2)cc1 | -5% | 9.2µM* | 0% | 0% | -9%
O=C(C1CCN(S(=O)(=O)c2ccccc2)CC1)N1CCN(Cc2ccc3c(c2)OCO3)CC1 | 2% | -19% | 0% | 0% | 13%
Cc1ccc(Cc2cnc(NC(=O)c3ccc4c(c3)CC(c3ccccc3)OC4=O)s2)cc1 (centres undefined) | 1% | -25% | · | 2% | ·
Cc1cc(OCc2cc(C(=O)N3CCN(C)C(=O)[C@@H]3C)no2)cc(C)c1Cl | -10% | 21µM* | 0% | 0% | -16%
O=C(Cc1cccs1)Nc1ccc(-c2nnc(-c3ccccc3)o2)cc1 | 0% | 10% | -3% | 4% | 9%
Cc1ccc(S(=O)(=O)NC(N)=NCCC[C@@H](N)C(=O)Nc2cc(C(F)(F)F)ccc2Cl)cc1 | -27% | ? | · | · | ·
CCOC(=O)c1ccc(N2C(=O)c3[nH]nc(-c4ccc(C)cc4)c3C2c2cccs2)cc1 (centres undefined) | ? | 23µM* | · | 0% | ·
Cc1ccccc1CN1C(=O)c2ccccc2S(=O)(=O)c2ccc(C(=O)OCC3CCCO3)cc21 (centres undefined) | -15% | -13% | · | 2% | ·
Cc1cc(Nc2cc(Cl)cc(Cl)c2)nc(N)n1 | -13% | ? | 1% | 10% | 23%
O=C(CCl)Nc1nc(-c2ccco2)c(-c2ccco2)s1 | -4% | -4% | ? | 11µM* | -10%
Cc1cccc(-n2c(Cc3cc(=O)[nH]c(=O)[nH]3)nnc2SCC(=O)N2CCc3ccccc32)c1 | -5% | -2% | 1% | 0% | 15%
CC1CC(C)(C)CC2(C1)NC(=O)N(CC(=O)N1CCN(S(=O)(=O)c3cccs3)CC1)C2=O (centres undefined) | -2% | -4% | -2% | -1% | -12%
